# Source: PubChem BioAssay
# How the values were obtained:
# [1] = test system: Human papillomavirus type 1a protein E7 (residues 44-93); test: HPV1a E7 fragment binders on microarrays, primary screen, biochemical, small-molecule microarray, residues 44-93, 635 nm fluorescence (AID 1108); conditions: small-molecule microarray binding, fluorescence 635 nm; higher = more signal;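 also: E7 fragment applied at 1 µg/mL in TBST for 1 h at 4 C; score combines spot fluorescence with its signal to noise ratio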
# [2] = modulators of HCV replicon luciferase signal, primary screen, HCV replication inhibitor project, Huh7 cells, luciferase reporter (AID 1109); conditions: 48 h, higher = more signal;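 also: huh7 hepatoma cells harbouring a luciferase neomycin HCV replicon reporter; luciferase luminescence as measure of HCV replicon replication; test concentration not given here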
# [3] = biological target: Left-right determination factor 2 (Homo sapiens) (UniProt O00292); test: LEFTY2 binders on small-molecule microarrays, primary screen, biochemical, small-molecule microarray, 635 nm fluorescence scan (AID 1110); conditions: LEFTY2 binding, higher = more signal
# [4] = biological target: Calmodulin-1 (Homo sapiens) (UniProt P0DP23); test: CALM1 binders on microarrays, EGTA buffer, profiling panel, biochemical, small-molecule microarray, Cy5-labelled CALM1 (AID 1111); conditions: Cy5-CALM1 binding fluorescence, higher = more signal;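 also: labelled calmodulin applied in Tris saline Tween buffer holding calcium plus EGTA and DTT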
# [5] = biological target: Calmodulin-1 (Homo sapiens) (UniProt P0DP23); test: calcium-bound CALM1 binders on microarrays, profiling panel, artefact control for SMM control-protein annotation, biochemical, small-molecule microarray, Cy5-labelled CALM1, plus calcium (AID 1112); conditions: Cy5-CALM1 binding fluorescence, higher = more signal;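 also: score merges spot fluorescence with signal to noise from triplicate slides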
# [6] = small-molecule microarray binders of probe aWnt5a, primary screen, biochemical, biotinylated probe, 635/667 nm fluorescence (AID 1113); conditions: higher = more signal;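 also: score merges 667 nm fluorescence intensity with signal-to-noise per printed feature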
# [7] = small-molecule microarray binders of probe aShh, primary screen, biochemical, biotinylated probe, 635/667 nm fluorescence (AID 1114); conditions: higher = more signal;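 also: probe is biotin-labelled aShh protein from a stem cell growth factor screen; measures binding of labelled protein to compounds printed on the slide; score merges feature fluorescence at 667 nm with signal-to-noise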
# [8] = small-molecule microarray binders of probe aNog, primary screen, biochemical, biotinylated probe, 635/667 nm fluorescence (AID 1115); conditions: higher = more signal;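 also: probe is biotinylated aNog protein used at 0.15 µg/mL for 1 h at 4 C; z-score combines 667 nm fluorescence of each spot with its signal to noise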
# [9] = biological target: Torsin-1A-interacting protein 1 (Homo sapiens) (UniProt Q5JTV8); test: LAP1 binders from COS7 cell lysate, primary screen, small-molecule microarray, 635/667 nm fluorescence (AID 1116); conditions: COS7-hLAP1 lysate binding, 635 nm fluorescence, higher = more signal
# [10] = biological target: Alpha-bungarotoxin (Bungarus multicinctus) (UniProt P60615); test: alpha-bungarotoxin binders on microarray, profiling panel, artefact control for SMM control protein annotation, biochemical, small-molecule microarray, Alexa647 label, 635/667 nm fluorescence (AID 1117); conditions: alpha-BTX-A647 binding fluorescence, higher = more signal
# Alpha-bungarotoxin (Bungarus multicinctus), sequence (P60615 whole entry, looked up): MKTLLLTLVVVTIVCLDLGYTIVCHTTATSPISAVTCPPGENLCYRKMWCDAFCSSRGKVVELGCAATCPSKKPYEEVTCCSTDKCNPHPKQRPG
# Torsin-1A-interacting protein 1 (Homo sapiens), sequence (Q5JTV8 whole entry, looked up): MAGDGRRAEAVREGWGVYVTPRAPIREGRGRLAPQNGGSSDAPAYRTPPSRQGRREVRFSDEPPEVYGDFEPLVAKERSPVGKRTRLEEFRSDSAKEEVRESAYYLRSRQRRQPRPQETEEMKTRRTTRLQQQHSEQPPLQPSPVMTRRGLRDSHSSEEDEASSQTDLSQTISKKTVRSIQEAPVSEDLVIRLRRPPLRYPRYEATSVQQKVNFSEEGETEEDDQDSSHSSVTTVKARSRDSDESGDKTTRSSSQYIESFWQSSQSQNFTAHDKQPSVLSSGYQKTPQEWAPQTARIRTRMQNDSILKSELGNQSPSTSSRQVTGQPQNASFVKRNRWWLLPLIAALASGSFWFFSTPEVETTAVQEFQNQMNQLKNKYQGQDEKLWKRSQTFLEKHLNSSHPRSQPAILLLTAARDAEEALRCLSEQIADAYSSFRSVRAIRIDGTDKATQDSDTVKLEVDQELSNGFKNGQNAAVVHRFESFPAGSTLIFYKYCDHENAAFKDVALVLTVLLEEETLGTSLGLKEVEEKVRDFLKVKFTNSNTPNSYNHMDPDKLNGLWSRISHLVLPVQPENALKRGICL
# Left-right determination factor 2 (Homo sapiens), sequence (O00292 whole entry, looked up): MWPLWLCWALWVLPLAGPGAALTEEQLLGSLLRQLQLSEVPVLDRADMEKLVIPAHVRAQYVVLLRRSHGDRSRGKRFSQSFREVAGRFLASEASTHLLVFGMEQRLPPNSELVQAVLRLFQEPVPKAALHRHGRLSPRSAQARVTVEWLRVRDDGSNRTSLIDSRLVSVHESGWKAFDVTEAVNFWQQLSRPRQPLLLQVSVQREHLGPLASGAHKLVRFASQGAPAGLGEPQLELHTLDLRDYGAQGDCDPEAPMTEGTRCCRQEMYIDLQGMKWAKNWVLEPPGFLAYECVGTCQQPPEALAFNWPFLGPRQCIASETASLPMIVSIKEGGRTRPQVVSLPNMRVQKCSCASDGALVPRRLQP
SMILES,composite z-score [1],z-score [2],composite z-score [3],composite z-score [4],composite z-score [5],composite z-score [6],composite z-score [7],composite z-score [8],composite z-score [9],composite z-score [10]
CC1CC/C=C\[C@H]2OC34C=CCN(Cc5ccccc5)C(=O)[C@H]3N(CCO)C(=O)[C@@H]4C2C(=O)O1 (stereo not given in full),0.442,-0.0892,-0.51,-0.556,0.0116,0.0597,-0.0035,0.0169,1.62,-0.4
COCC(=C=CC[C@@H](O)c1ccccc1OCCO)C[C@@H](O)c1ccccn1,0.968,-0.979,0.289,-0.153,-0.514,-0.124,-0.0119,0.099,-0.246,0.34
CN1C(=O)C2C=CC(C(O)C3CCCCC3)N(N(c3ccccc3)c3ccccc3)C2C1=O (stereo not given),-1.93,-0.15,-0.939,0.142,0.405,0.204,0.117,0.0294,0.0416,-0.232
C=CCOC(=O)[C@@H]1[C@H]2C(=O)O[C@H](c3ccccc3)[C@H](c3ccccc3)N2[C@H](c2ccc(OCCOC(=O)[C@@H]3C[C@@H]4C(=O)N[C@@H](CCCCNC(C)=O)C(=O)N4[C@@H]3c3ccc(O)cc3)cc2)[C@@]12C(=O)Nc1ccc(I)cc12,1.41,-0.66,0.722,0.743,-0.342,-0.0684,0.0098,-0.192,0.6,0.831
O=C1O[C@@H](c2ccccc2)[C@@H](c2ccccc2)N2[C@@H](c3ccc(O)cc3)[C@]3(C(=O)Nc4ccc(C#CC5=CCCCC5)cc43)[C@@H](C(=O)Nc3nc4ccccc4s3)[C@H]12,1.4,-0.99,1.25,1.48,-0.18,0.428,0.368,2.02,0.825,1.87
COCCOC(=O)N1C(=O)[C@@]2(c3cc(C#Cc4ccc(OC)cc4)ccc31)[C@H](C(=O)N1CCc3cc(OC)c(OC)cc3C1)[C@H]1C(=O)O[C@H](c3ccccc3)[C@H](c3ccccc3)N1[C@@H]2c1ccc(OCCO)cc1,0.577,-0.195,0.516,1.24,0.897,-0.0482,-0.138,0.0637,0.247,1.41
COC(=O)[C@@]1(Cc2ccc(OC)cc2)[C@H]2c3cc(C(=O)N4CCCC4)n(CCF)c3C[C@H]2CN1C(=O)c1ccccc1,0.632,-1.27,-0.191,2.03,0.77,1.34,2.55,3.06,1.19,1.04
C=CC[C@]1(C(=O)N2CCOCC2)N=C(c2ccc(OCCCO)cc2)O[C@H]1c1ccccc1CN=[N+]=[N-],1.42,-1.85,0.366,1.84,0.403,0.127,0.398,1.88,1.94,0.948
COC(=O)[C@H]1N=C(c2ccc(OCCCO)cc2)O[C@H]1c1ccccc1CN=[N+]=[N-],1.05,-2.03,-1.16,0.452,0.516,0.0495,0.105,1.64,0.431,0.534
CN(C)C(=O)[C@@]1(CCC(=O)OC(C)(C)C)COC(c2ccc(OCCCO)cc2)=N1,1.08,-0.594,-1.04,0.38,0.816,-0.127,0.261,1.52,1.54,0.728
CN(C)C(=O)[C@@]1(Cc2ccccc2N=[N+]=[N-])N=C(c2ccc(OCCCO)cc2)O[C@H]1c1ccccc1N=[N+]=[N-],1.41,-2.28,-0.121,1.43,0.859,-0.0403,0.108,0.566,1.29,1.6
[N-]=[N+]=NCc1ccccc1C[C@]1(C(=O)NCCN2CCOCC2)COC(c2ccc(OCCCO)cc2)=N1,1.44,-1.79,-0.389,0.74,-0.096,0.0479,-0.0119,-0.509,0.555,-0.0034
O=C1O[C@H](c2ccccc2)[C@H](c2ccccc2)N2[C@H]1[C@@H](C(=O)N1CCCCCCC1)[C@]1(C(=O)Nc3ccc(C#CCCO)cc31)[C@H]2c1ccc(OCCO)cc1,1.62,-1.64,1.72,3.04,1.63,1.65,2.49,3.39,5.44,4.88
CCOC(=O)C[C@H]1[C@H](OC(=O)Cc2ccc3c(c2)OCO3)[C@@H](NC(=O)c2ccccc2)c2cc(OCCCO)ccc2N1C(=O)c1ccc2ccccc2n1,0.594,0.173,0.11,0.481,-0.455,-0.152,0.172,-0.0675,0.761,-0.055
C[C@]12C(=O)N(CCCCCO)[C@@H]3C(=O)N(c4ccc(Cl)cc4)CC=CC31O[C@@H]1/C=C\CCCOC(=O)C12 (stereo not given in full),-1.86,-0.381,-1.95,-0.811,1.22,-0.23,-0.138,-0.125,-0.579,-0.797
COc1cccc(C)c1NC(=O)O[C@H]1[C@H](OC(=O)Nc2ccccc2)[C@H](OC(=O)Nc2ccccc2)[C@@H](OC)O[C@@H]1CO,1.3,-2.96,-0.183,1.81,0.645,0.0775,0.775,-0.236,0.0722,1.3
COC(=O)C(CC#Cc1ccc2c(c1)[C@]1(C(=O)N2)[C@H](c2ccc(O)cc2)N2[C@H](c3ccccc3)[C@H](c3ccccc3)OC(=O)[C@H]2[C@@H]1C(=O)O)C(=O)OC,0.69,-0.76,0.029,0.351,0.0474,-0.175,-0.206,-0.124,-0.347,0.33
C=CCC(OC(C)=O)[C@@H]1[C@@H](N(Cc2ccc(-c3ccccc3)cc2)C(=O)Cc2ccc(OC)cc2)c2cc(OCCCO)ccc2N1C(=O)c1ccc(-c2ccccc2)cc1 (stereo not given in full),-0.354,0.257,0.265,0.36,0.807,-0.0718,-0.229,-0.174,0.609,0.544
COCCCNC(=O)[C@@H]1c2ccccc2C(=O)N(c2ccc(C)cn2)[C@H]1c1ccc(CO)cc1,-0.745,0.176,-1.83,-0.878,-0.827,-0.363,-0.19,-0.244,-2.83,-0.958
CCCCCCC#C[Si](O[C@H](c1ccccc1)c1cn(Cc2cccc(Cl)c2)nn1)(C(C)C)C(C)C,0.564,-0.775,0.198,-0.0008,-0.159,-0.124,-0.0035,-0.118,0.343,-0.0766
C=CCOC(=O)[C@H]1[C@@H]2C(=O)O[C@@H](c3ccccc3)[C@@H](c3ccccc3)N2[C@@H](c2ccc(OCCOC(=O)[C@H]3C[C@H]4C(=O)N[C@@H](CCCCN(C)C)C(=O)N4[C@H]3c3ccc(O)cc3)cc2)[C@]12C(=O)Nc1ccccc12,1.36,-0.917,0.823,0.724,-0.707,-0.0539,-0.157,-0.206,0.876,0.0397
CCOc1cc(C(O)C2C=CC3C(=O)NC(=O)C3N2Nc2ccccn2)ccc1O (stereo not given),-0.357,0.294,0.205,0.384,-0.108,-0.198,-0.117,0.0258,0.229,0.297
COc1ccc(CCNC(=O)[C@@H]2c3ccccc3C(=O)N(Cc3ccccc3C(F)(F)F)[C@H]2c2ccc(CO)cc2)cc1,1.47,-1.2,-1.27,-0.22,-0.181,-0.0735,-0.154,-0.559,0.381,-0.278
C[N+](C)(C)CCCCCCNC(=O)[C@@H]1C[C@@H]2C(=O)NCC(=O)N2[C@@H]1c1cccc(OCCO)c1,0.891,1.99,0.695,0.21,-0.359,-0.18,-0.333,-0.0317,0.602,1.96
COC(=O)[C@@]1(Cc2ccc(F)cc2)[C@H]2c3cc(C(=O)N4CCCC4)n(Cc4ccccc4)c3C[C@H]2CN1C(=O)c1ccccc1,1.07,-2.41,-0.253,1.98,0.666,-0.0843,-0.367,-0.357,1.56,0.657
C=C(CCCC)/C(=C/C[C@H](OC(=O)c1ccncc1)c1ccc(CO)o1)c1cc(C(=O)OC)ccc1OC,-0.0541,-1.93,0.982,0.786,-0.324,-0.196,0.256,0.95,0.539,1.28
